# Results filed as inconclusive are left out. Entries that show only a call come without a potency. The source made the active and inactive calls. Calls follow the shape of the dose curve; as a rule, active = well fitted curve in the direction sought with a large enough effect; inconclusive = small, poorly fitted or top-dose-only effect, or another doubt; inactive = no such curve, though single readings can be large; an effect the other way counts as inactive or inconclusive.
# Legend:
# [1] = qHTS of pediatric cancer cell lines to identify multiple opportunities for drug repurposing: Primary screen for Rh18 cells (AID 1347102); also: nearly all actives have a fitted effect of over 65% in size
# Summary of the method: (§1)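 Viability after 48 h compound treatment at 37C, 500-1,000 cells/well, read as ATP luminescence with CellTiter-Glo. Primary screens used 11-point (MIPE, 0.78 nM-46 µM) or 8-point (NPC, 0.59 nM-46 µM) final concentrations; follow-up screens used 11-point dilutions.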
# [2] = qHTS of pediatric cancer cell lines to identify multiple opportunities for drug repurposing: Primary screen for MG 63 (6-TG R) cells (AID 1347105); also: nearly all actives have a fitted effect of over 50% in size; also: potency is read from the fitted curve at half-maximal effect
# Summary of the method: (§2)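 Cells seeded at 500-1,000 cells/well in growth media, rested 5 hours at 37 degrees C, 5% CO2, then dosed; MIPE compounds at 11-point (from 0.78 nM) and NPC at 8-point (from 0.59 nM) final concentrations. Viability by CellTiter-Glo luminescence after 48 hours.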
# [3] = qHTS of pediatric cancer cell lines to identify multiple opportunities for drug repurposing: Primary screen for control Hh wild type fibroblast cells (AID 1347106);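 also: series mostly up to about 46 µM; a drop in luminescence marks cytotoxicity and a rise apparent proliferation; nearly all actives have a fitted effect of over 55% in size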
# Summary of the method: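 Cells (500-1,000/well) in growth media were settled 5 h at 37 degrees C, then given compounds for 48 h. Viability was read as CellTiter-Glo luminescence. Primary runs used MIPE at 11 points (0.78 nM-46 µM) and NPC at 8 points (0.59 nM-46 µM); follow-ups used 11 points.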
# [4] = qHTS of pediatric cancer cell lines to identify multiple opportunities for drug repurposing: Primary screen for Rh30 cells (AID 1347107); also: series mostly up to about 46 µM; nearly all actives have a fitted effect of over 75% in size
# Summary of the method: as §1
# [5] = qHTS of pediatric cancer cell lines to identify multiple opportunities for drug repurposing: Primary screen for OHS-50 cells (AID 1347103); also: nearly all actives have a fitted effect of over 40% in size; also: potency is read from the fitted curve at half-maximal effect
# Summary of the method: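 Cells (500-1,000/well) rested 5 h, then received compounds for 48 h; metabolically active cells were measured by CellTiter-Glo luminescence. Final concentrations spanned up to 46 µM (MIPE, 11-point) or 0.59 nM-46 µM (NPC, 8-point) in primary screens, 11-point in follow-ups.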
# [6] = qHTS of pediatric cancer cell lines to identify multiple opportunities for drug repurposing: Primary screen for RD cells (AID 1347104); also: nearly all actives have a fitted effect of over 55% in size; also: potency is read from the fitted curve at half-maximal effect
# Summary of the method: as §2
# [7] = qHTS of pediatric cancer cell lines to identify multiple opportunities for drug repurposing: Primary screen for Rh41 cells (AID 1347108);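 also: series mostly up to about 46 µM; luminescence drop marks cytotoxic hits; nearly all actives have a fitted effect of over 70% in size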
# Summary of the method: as §2
# [8] = qHTS of pediatric cancer cell lines to identify multiple opportunities for drug repurposing: Confirmatory screen for LAN-5 cells (AID 1347113); also: nearly all actives have a fitted effect of over 65% in size
# Summary of the method: as §1
# [9] = qHTS of pediatric cancer cell lines to identify multiple opportunities for drug repurposing: Confirmatory screen for DAOY cells (AID 1347114); also: nearly all actives have a fitted effect of over 65% in size
# Summary of the method: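 Viability measured as metabolically active cells via CellTiter-Glo luminescence following 48 hours of compound exposure, 11-point dilutions in confirmatory testing. 500-1,000 cells/well plated 5 hours before dosing; controls were DMSO and 2.3 µM bortezomib.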
# [10] = qHTS of pediatric cancer cell lines to identify multiple opportunities for drug repurposing: Confirmatory screen for NB-EBc1 cells (AID 1347115);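 also: cells exposed to compound for 48 h before the viability read; nearly all actives have a fitted effect of over 45% in size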
# Summary of the method: as §1
# [11] = qHTS of pediatric cancer cell lines to identify multiple opportunities for drug repurposing: Confirmatory screen for BT-37 cells (AID 1347117); also: nearly all actives have a fitted effect of over 55% in size
# Summary of the method: as §1
# [12] = qHTS of pediatric cancer cell lines to identify multiple opportunities for drug repurposing: Confirmatory screen for NB1643 cells (AID 1347109); also: nearly all actives have a fitted effect of over 45% in size
# Summary of the method: as §1
# [13] = qHTS of pediatric cancer cell lines to identify multiple opportunities for drug repurposing: Confirmatory screen for A673 cells (AID 1347110);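 also: cells exposed to compound for 48 h before the viability read; nearly all actives have a fitted effect of over 65% in size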
# Summary of the method: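 Forty-eight-hour viability assay. Follow-up compounds ran at 11-point dilutions; positive control bortezomib at 2.3 uM final, neutral control DMSO.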
# [14] = qHTS of pediatric cancer cell lines to identify multiple opportunities for drug repurposing: Confirmatory screen for BT-12 cells (AID 1347112); also: nearly all actives have a fitted effect of over 55% in size
# Summary of the method: as §1
# [15] = qHTS of pediatric cancer cell lines to identify multiple opportunities for drug repurposing: Confirmatory screen for MG 63 (6-TG R) cells (AID 1347119); also: nearly all actives have a fitted effect of over 55% in size
# Summary of the method: as §1
# [16] = qHTS of pediatric cancer cell lines to identify multiple opportunities for drug repurposing: Confirmatory screen for control Hh wild type fibroblast cells (AID 1347121); also: nearly all actives have a fitted effect of over 70% in size
# Summary of the method: as §1
structure (smiles),measurement,setting,value
O=C(Nc1ccc(OC(F)(F)F)cc1)c1sccc1NCc1ccnc2ccccc12,Potency,[1],inactive
same,Potency,[2],inactive
same,Potency,[3],inactive
same,Potency,[4],inactive
O=C(Nc1cccc2c(=O)cc(-c3nn[nH]n3)oc12)c1ccc(OCCCCc2ccccc2)cc1,Potency,[5],24.3 µM (active)
same,Potency,[6],37.2 µM (active)
same,Potency,[2],inactive
same,Potency,[3],inactive
same,Potency,[4],inactive
same,Potency,[7],inactive
Cc1ccc2c(c1)C(=O)[C@]1(O)CCN(c3ccccc3)C1=N2,Potency,[3],inactive
same,Potency,[4],inactive
same,Potency,[8],inactive
same,Potency,[9],inactive
same,Potency,[10],inactive
same,Potency,[11],inactive
CN(C)c1ccccc1CN1CCCN(Cc2ccccc2N(C)C)C1c1ccncc1,Potency,[5],27.3 µM (active)
same,Potency,[6],26.4 µM (active)
same,Potency,[2],inactive
same,Potency,[3],inactive
same,Potency,[4],inactive
Cc1ccccc1C(=O)c1ccc(Nc2ccc(Br)cc2N)cc1Cl,Potency,[3],inactive
C[C@@H](O[C@H]1OCCN(Cc2n[nH]c(=O)[nH]2)[C@@H]1c1ccc(F)cc1)c1cc(C(F)(F)F)cc(C(F)(F)F)c1,Potency,[5],30.6 µM (active)
same,Potency,[2],23.5 µM (active)
same,Potency,[3],inactive
CO[C@@H]1C(N(C)C(=O)c2ccccc2)C[C@H]2O[C@]1(C)n1c3ccccc3c3c4c(c5c6ccccc6n2c5c31)C(=O)NC4=O (some centres not stated),Potency,[5],inactive
same,Potency,[2],1.48 µM (active)
same,Potency,[4],inactive
same,Potency,[7],inactive
CCOC(=O)N1c2ccc(C(F)(F)F)cc2[C@@H](N(Cc2cc(C(F)(F)F)cc(C(F)(F)F)c2)C(=O)OC)C[C@H]1CC,Potency,[5],15.3 µM (active)
same,Potency,[2],inactive
same,Potency,[3],inactive
CC(C)(O)CC(=O)NCCn1ccc2ncnc(Nc3ccc(Oc4cccc(C(F)(F)F)c4)c(Cl)c3)c21,Potency,[5],30.6 µM (active)
same,Potency,[6],18.7 µM (active)
same,Potency,[3],inactive
CCC[C@@H](NC(=O)[C@@H]1[C@H]2CCC[C@@H]2CN1C(=O)[C@@H](NC(=O)[C@@H](NC(=O)c1cnccn1)C1CCCCC1)C(C)(C)C)C(=O)C(=O)NC1CC1,Potency,[2],inactive
same,Potency,[3],inactive
same,Potency,[4],inactive
Cc1ccc(NC(=O)Nc2cc(C(F)(F)F)ccc2F)cc1Nc1ccc2c(c1)NC(=O)C2=Cc1ccc[nH]1,Potency,[5],27.3 µM (active)
same,Potency,[2],18.7 µM (active)
same,Potency,[3],inactive
CNC(=O)c1cc(COc2nnc(Nc3ccc(Cl)cc3)c3ccoc23)ccn1,Potency,[5],21.7 µM (active)
same,Potency,[2],23.5 µM (active)
same,Potency,[3],inactive
CO[C@H]1/C=C\O[C@@]2(C)Oc3c(C)c(O)c4c(O)c(c5c(nc6cc(C)ccn65)c4c3C2=O)NC(=O)C(C)=CC=C[C@H](C)[C@H](O)[C@@H](C)[C@@H](O)[C@@H](C)[C@H](OC(C)=O)[C@H]1C,Potency,[6],inactive
same,Potency,[2],inactive
same,Potency,[3],inactive
same,Potency,[7],inactive
same,Potency,[12],inactive
same,Potency,[13],inactive
same,Potency,[14],inactive
same,Potency,[8],inactive
same,Potency,[9],inactive
same,Potency,[10],inactive
same,Potency,[11],inactive
same,Potency,[15],inactive
same,Potency,[16],inactive
